According to PubChem BioAssay (EPA / NIEHS):
Some structures have more than one record in an assay (separate samples or runs), and their calls can disagree. The source made the active and inactive calls. How the source made its calls: active means hit-call score of the fitted dose curve at least 0.9, where 1 is the maximum; inactive means score below 0.9.

Test: CCTE_Shafer_MEA_dev_firing_rate_mean: CCTE's Neural Network Formation Assay for Mean Firing Rate, Shafer Lab (AID 2284031);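 on AC50: curve fitted for loss of firing so AC50 reflects decreased mean firing rate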
Experimental: CCTE_Shafer_MEA_dev assay is conducted using Axion Biosystems 48 well microelectrode array (MEA) plates and Maestro recording system. Each well of the MEA plate contains a grid of 16 microelectrodes embedded in the culture surface. Electrically active cells, such as neurons, can be cultured over the electrodes, and electrical activity in these cells can be recorded extracellularly. The spontaneous firing of neurons is captured from each electrode on a microsecond timescale providing both temporally and spatially precise data. […] The CCTE_Shafer_MEA_dev assay uses primary cultures of rat cortical neurons. Recordings are made on days post-plating 5, 7, 9 and 12. As these cultures mature over time, neural networks develop functional activity and form cohesive networks in which electrical activity can be highly coordinated. CCTE_Shafer_MEA_dev_firing_rate_mean is 1 of 19 assay components of the CCTE_Shafer_MEA_dev assay. It measures the frequency of spikes (action potential firings) as the total number of spikes divided by the length of the recording in a microelectrode array (MEA) using Axion Biosystems Maestro 768 channel amplifier with the AxIS adaptive spike detector. The firing rate is averaged across the active electrodes to report a well-mean value. To collapse across multiple recordings made on days post-plating 5, 7, 9 and 12, the trapezoidal area-under-the-curve of the component is calculated.Data from the assay component CCTE_Shafer_MEA_dev_firing_rate_mean was analyzed into 1 assay endpoint. This assay endpoint, CCTE_Shafer_MEA_dev_firing_rate_mean, was analyzed in the negative analysis fitting direction relative to DMSO as the negative control and baseline of activity. Using a type of functional reporter, gain or loss-of-signal activity can be used to understand electrical activity.
On the day prior to culture, each well was coated thoroughly with 150 uL of 0.05% polyethyleneimine (PEI, Sigma Cat P3143) in 50 mM HEPES (Sigma Cat H7523) at a pH of 8. The plate was incubated at 37C for one hour. PEI was rinsed out with 500 uL of sterile water three times. Plates were stored at 4C until the day of culture. This culture was plated at a seeding density of 1.5 x 10^5 cells/well on a 48-well MEA plate, prepared as described above. Cells were administered via a 25 uL media/laminin ([…]; Sigma Cat L2020-1MG) drop directly onto the microelectrode array, as adding the cells with the laminin results in better attachment than pre-coating with laminin. After 2 hours, an additional 475 uL of cortical media was added and the cells returned to the incubator. Exposure starts at day 0 of plating and is continued over twelve days of network development until the experiment is terminated. Cells are fed with fresh medium on DIV 5 and 9, following the recordings on those days. The entire volume of media in the well is exchanged and any vehicle or compound treatment is renewed. Complete details are found in OP-NHEERL/ISTD/SBB/TJS/2015-03-r0 (available on request, email shafer.tim@epa.gov). Measurement of the electrical activity is non-invasive, and recordings can be made from the same plate over multiple different days of the culture. In cortical neurons, this allows for the measurement of extracellular action potentials over the period during which networks form in the MEA plate.

Compound | outcome | AC50
CC=CC(F)(F)C(F)(F)C(F)(F)F | inactive | –
Nc1ncn([C@@H]2O[C@H](CO)[C@@H](O)[C@H]2O)c(=O)n1 | inactive | 3.41 µM (active)
CC1(C)S[C@@H]2[C@H](NC(=O)COc3ccccc3)C(=O)N2[C@H]1C(=O)O | inactive | –
FC(F)=C(F)OC(F)(F)C(F)(F)C(F)(F)F | inactive | –
N[C@H]1C(O)O[C@H](CO)[C@H](O)[C@@H]1O (stereo not given in full) | inactive | –
COC(F)(F)C(F)(C(F)(F)F)C(F)(F)F | inactive | –
CCOC(F)(F)C(F)(F)C(F)(F)C(F)(F)F | inactive | –
CN(C)c1ccc(C(=N)c2ccc(N(C)C)cc2)cc1 | – | 2.67 µM (active)
c1ccc2c(c1)ccc1cc3c(ccc4ccccc43)cc12 | inactive | –
